# Assay outcomes from PubChem BioAssay.
# Shown are actives, neighbours in structure and some others; about 2.8% of the full set was active somewhere.
# DRD3 antagonist: D3 dopamine receptor (human) antagonism. max response, negative = inhibition, %. P35462. hit rate 2.5% among 360,000. D3R cells, DiscoveRx beta-arrestin luminescence, antagonist mode; hits give low values; in the data active = max response below about -50%; inconclusive = no clear call, values can overlap the other calls
# Target sequence (P35462 whole entry, looked up): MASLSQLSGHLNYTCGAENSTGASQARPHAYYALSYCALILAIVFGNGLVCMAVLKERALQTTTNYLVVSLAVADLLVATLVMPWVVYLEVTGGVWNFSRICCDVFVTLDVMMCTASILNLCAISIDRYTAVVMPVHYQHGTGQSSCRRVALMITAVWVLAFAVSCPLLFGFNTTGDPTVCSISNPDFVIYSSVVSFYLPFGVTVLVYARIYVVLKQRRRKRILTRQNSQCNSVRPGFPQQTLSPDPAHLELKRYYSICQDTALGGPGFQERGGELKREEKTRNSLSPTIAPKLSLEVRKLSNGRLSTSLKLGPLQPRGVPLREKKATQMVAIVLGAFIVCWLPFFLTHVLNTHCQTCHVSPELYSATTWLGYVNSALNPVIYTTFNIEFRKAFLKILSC
#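 Cells expressing the human receptor were seeded at 1500 cells/well, incubated overnight at 37 degrees C in 5% CO2, then exposed to library compounds with dopamine controls for 90 minutes at 37 degrees C before luminescent detection.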
# PI4K2A block: inhibitors of human PI4K2A | purified PI4K2A, ADP-Glo luminescence, 1 h; hits give low values | activity change, negative = inhibition, % at 76.9 µM | AID 1346378 | hit rate 0.13% among 420,000 | Q9BTU6; in the data active = activity change below about -50%; inconclusive = mostly about -30% to -49%
#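 In this quantitative HTS, ADP production by PI4K2A was quantified luminescently after 1 h at ambient temperature; 100 microM adenosine served as plate-quality control.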
# RGS4 inh: human RGS4 inhibition; Potency, µM (top dose mostly 114 µM), usual class: inhibitors; P49798; hit rate 0.039% among 390,000; Transcreener GDP fluorescence polarization, RGS4-accelerated GTP hydrolysis; active = well fitted inhibition curve with a large enough effect; inconclusive = small, poorly fitted or top-dose-only effect; inactive = no such curve, though single readings can be large or run the other way; also: nearly all actives have a fitted effect of over 75% in size
# Target sequence (P49798 whole entry, looked up): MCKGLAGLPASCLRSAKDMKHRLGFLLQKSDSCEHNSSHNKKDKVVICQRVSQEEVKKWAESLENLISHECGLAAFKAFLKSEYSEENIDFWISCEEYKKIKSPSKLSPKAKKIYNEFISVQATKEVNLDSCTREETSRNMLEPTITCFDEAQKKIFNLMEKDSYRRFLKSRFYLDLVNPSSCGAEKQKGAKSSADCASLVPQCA
#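 MLSMR compounds (23 nl, pin-transferred) preincubated 10 min at room temperature with a 500nM (2x) first reagent, then RGS4 at 900nM (2x) plus Transcreener GDP mix added; fluorescence polarization (620/688 nm) read before and after 90 min at 30 °C.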
# pAkt inh: blocks phosphorylation of Akt; Neuro2A IGF-stimulated pAkt S473 HTRF, 20 min; hits give low values; activity change, % for hits at 50 µM; hit rate 0.32% among 360,000; in the data active = activity change below about -80%; inconclusive = mostly about -51% to -80%
#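 Neuro2A cells in DMEM with 0.5% FBS, overnight at 37 deg C, given compound at single 50 µM final, then IGF (6 nM final) for 20 min at 37 deg C. Lysed; phospho-Akt Ser473 by HTRF after 24 h, 665/615 ratio.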
# LDHA block: blocks human lactate dehydrogenase A; activity change, % (values are at about 110 or 230 µM); P00338; purified LDHA, NADH/diaphorase-resazurin fluorescence; hits give low values; AID 1347041; hit rate 0.15% among 480,000; in the data active = activity change below about -30%; inconclusive = mostly about -25% to -30%
#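 Human LDH5 (2 nM) was incubated with 0.06 mM NADH and 0.2 mM pyruvate for 5 min at room temperature in Tris pH 7.4. Remaining NADH was coupled through diaphorase/resazurin, and resorufin fluorescence was read at 0 and 20 min.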
# D3 ag: activates the human D3 dopamine receptor | P35462 | max activation, % | hit rate 0.58% among 410,000 | D3R DiscoveRx beta-arrestin cells, luminescence, 90 min; in the data active = max activation above about 30%
#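 Agonist-mode cell screen: cells plated at 1500/well and incubated overnight at 37 °C, then exposed to library compounds for 90 min at 37 °C. Detection reagent was added for 30–60 min at room temperature, and luminescence was read.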
# Hits are given with their value; i = inactive; ? = inconclusive; nt = not tested or not shown; ! = repeats disagree; [ ] = another dose, or the depositor's remark.
SMILES,DRD3 antagonist,PI4K2A block,RGS4 inh,pAkt inh,LDHA block,D3 ag
CCOc1ccc(NC(C)c2cc(Cl)ccc2O)cc1 (configuration not stated),-52,i,i,i,i,i
CCOC(=O)SC1=N/C(=C\c2ccc(N(C)C)cc2)C(=O)S1,-54,i,i,i,i,i
CN(CC(=O)NC(=O)NC1CCCCC1)c1ccc2ccccc2c1,nt,nt,nt,nt,i,nt
Cn1c(C=O)c(C#CC(C)(C)O)c2ccccc21,i,i,i,i,i,i
CC(COc1ccccc1)NN (configuration not stated),nt,i,nt,nt,nt,67.1
CC(C)c1ccc(NC(=O)Nc2nnc([C@@H]3C[C@H](O)[C@@H](CO)O3)s2)cc1,i,i,nt,i,i,i
CSCCC(c1nnnn1C1CCCCC1)N1CCN(C/C=C/c2ccccc2)CC1 (configuration not stated),-89.4,i,nt,i,i,i
C=CCNC(=S)NNC(=O)c1cccn(Cc2ccc(Cl)cc2Cl)c1=O,-73,i,i,i,i,i
CN(CCOc1ccccc1)CC(O)COCc1ccccc1F (configuration not stated),?,i,i,i,i,i
Cc1ccc(N=C2C(=O)Nc3c(C)cccc32)cc1,i,i,i,i,i,i
Cc1oc(-c2cccs2)nc1CN1CCC(CO)(CCOc2ccccc2)CC1,-89.0,i,i,i,i,i
Cc1nnc(NC(=O)CSc2nc(N)c(NC(=O)c3cccs3)c(=O)[nH]2)s1,i,i,i,i,i,i
COc1cccc(CN2CCN(C3CCN(c4cccc(C)c4C)CC3)CC2CCO)c1 (configuration not stated),i,i,i,i,i,i
Cc1ccc(SCC(=O)c2ccc(Cl)cc2)cc1,nt,nt,nt,nt,i,nt
NNc1nc(Nc2ccc([N+](=O)[O-])cc2)nc(N2CCCCCC2)n1,-52,i,i,i,i,i
N#Cc1ccc(-c2ccco2)nc1SCc1ccccc1,i,i,i,i,i,i
CCCCN(C(=O)c1ccccc1F)c1c(N)n(CCC)c(=O)[nH]c1=O,i,i,i,i,i,33
CS(=O)(=O)N1CCN(CC2CC3C=CC2C3)CC1 (configuration not stated),i,i,i,i,i,i
Cc1nc2c(nc1C)C(=O)c1ccccc1C2=O,i,-56,i,i,i,i
CC(=O)Nc1ccc(NC2=C/C(=N/S(=O)(=O)c3cccs3)c3ccccc3C2=O)cc1,-66,i,i,i,i,i
Cc1ccc(NCCC(=O)c2cc3ccccc3o2)cc1Br,nt,nt,nt,nt,i,nt
CCOc1ccccc1/C=N/NC(=O)c1cccc(S(=O)(=O)N2CCOCC2)c1,-62.8,i,i,i,i,i
CCN1CCCC(OC(=O)C(c2ccccc2)c2ccccc2)C1 (configuration not stated),-52.6,i,i,i,i,i
COC(=O)c1ccc(CSc2n[nH]c(=S)s2)o1,i,i,?,-100%,i,i
CC(C)OC(=O)c1cc(NC(=S)Nc2ccc([N+](=O)[O-])cc2)cc(C(=O)OC(C)C)c1,-63,i,i,i,i,i
SMILES,DRD3 antagonist,PI4K2A block,RGS4 inh,pAkt inh,LDHA block,D3 ag
CCOC(=O)N1CCN(Cc2ccc(O)c3ncccc23)CC1,?,i,i,i,i,i
O=C(O)/C=C/C(=O)N1CCN(c2ccccc2F)CC1,-70.2,i,i,i,i,i
CCS(=O)(=O)N1CCN(C(C)CCc2ccccc2)CC1 (configuration not stated),-51.4,i,i,i,i,i
CN1CC(c2ccccn2)C2(SC(=S)N(Cc3ccccc3)C2=O)C12C(=O)Nc1ccccc12 (configuration not stated),i,i,i,-83.8%,i,i
Nc1nonc1-n1nnc(C(=O)N/N=C/c2c(Cl)cccc2Cl)c1CSC1=NCCS1,-52.8,i,i,i,i,i
O=C(c1ccc(CN2CCc3ccccc3C2)cc1)N1CCN(c2ccccc2)CC1,-62.3,i,i,i,i,i
CC(C)Cn1c(N)c(-c2csc(NC(C)C)n2)c(=O)n(C)c1=O,nt,nt,nt,nt,i,nt
S=C(NCc1ccccc1)Nc1ccccc1Br,nt,nt,nt,nt,i,nt
Cc1cc(C)cc(C(=O)C(C#N)C(=O)NC2CCCCC2)c1 (configuration not stated),nt,nt,nt,nt,i,nt
CCOc1ccc2ccccc2c1C(=O)N[C@@H]1C(=O)N2[C@@H]1SC(C)(C)[C@@H]2C(=O)O,i,i,i,i,i,49!
COc1ccccc1Nc1nc(N)c(C(=O)c2ccc(Cl)cc2)s1,nt,nt,nt,nt,i,nt
CC1(C)CC(NS(=O)(=O)c2ccccc2)CC(C)(C)N1,i,i,i,i,i,i
O=C(O)C/C(=C/c1ccc(-c2ccccc2)cc1)c1nc2ccccc2s1,nt,nt,nt,nt,i,nt
O=S(=O)(Nc1cc(Sc2ncn[nH]2)c(O)c2ccccc12)c1ccccc1,-100,-64,?,i,i,i
COC(=O)c1ccc(NC(=O)CCN2CCN(c3ccccc3)CC2)cc1,i,i,i[11.4 µM],i,i,i
COc1ccccc1N=c1oc2cc(O)ccc2cc1C(N)=O,-54,-52,i,i,i,i
Cc1nn(-c2ccc(C(=O)OCC(=O)NC(=O)NC3CCCCC3)cc2)c(C)c1Cl,nt,nt,nt,nt,i,nt
Cc1ccc(NC(=S)NCCO)c(C)c1,-56.4,i,i,i,i,i
Cc1ccc(C(=O)Oc2ccc(Cl)c3cccnc23)cc1[N+](=O)[O-],-126,i,i,i,i,i
O=C(OCc1coc(-c2ccc(F)cc2)n1)c1ccc2nccnc2c1,nt,nt,nt,nt,i,nt
CSc1ccc(S(=O)(=O)Nc2c(C)cccc2C)cc1,-166,i,i,i,i,i
COc1ccc(N2C3=C(CC4=C2CCCC4=O)C(=O)CCC3)cc1,i,-56.3,?,i,i,i
CC(=O)N1SC(N)=NC1c1ccccc1 (configuration not stated),i,i,i,i,i,i
